From PubChem BioAssay (NCI)
Compounds without any hit were thinned out: in the full panel of roughly 83,000, 20% have a hit.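 Results are percent growth after 48 hours of single-concentration exposure. 100 means growth as in untreated cells, lower positive values show inhibition; negative values down to -100 show cell death.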 Unmarked numbers belong to inactive results. Calls of active or inactive are those of the source. How the source made its calls: active means growth percent below 10; inactive means the rest.

Tests used:
Assay in all cases: NCI-60 one-dose screen, 48 h (100 = growth as untreated, 0 = no growth, -100 = all killed)
Settings in all cases: 10 µM unless noted
SK-MEL-2 melanoma = tested on: SK-MEL-2 melanoma
EKVX NSCLC = tested on: EKVX NSCLC
SN12C renal = tested on: SN12C renal
UO-31 renal = tested on: UO-31 renal
TK-10 renal = tested on: TK-10 renal
A498 renal = tested on: A498 renal
CCRF-CEM leukemia = tested on: CCRF-CEM leukemia
MOLT-4 leukemia = tested on: MOLT-4 leukemia
CAKI-1 renal = tested on: CAKI-1 renal

Row | Structure (SMILES) | growth (SK-MEL-2 melanoma) | growth (EKVX NSCLC) | growth (SN12C renal) | growth (UO-31 renal) | growth (TK-10 renal) | growth (A498 renal) | growth (CCRF-CEM leukemia) | growth (MOLT-4 leukemia) | growth (CAKI-1 renal)
1 | CN1C[C@@H](c2ccc(Cl)cc2)[C@]2(NC(=S)N(c3ccccc3)C2=O)[C@@]12C(=O)NC1C=CC(Br)=C[C@H]12 (some centres not stated) | 61.2% | 71.1% | 46.1% | 40.4% | 87.2% | 80.2% | 30.5% | – | –
2 | COc1cccc(CCC2CCCN(c3cc(C)nc(N)n3)C2)c1 (configuration not stated) | 29.1% | 41.4% | 34.1% | 35.7% | 37.5% | -2.99% (active) | 25.7% | 27.5% | –
3 | O=C1CCC(N2C(=O)c3cccc(NCCCC4CCN(CCNC(=O)c5cc6c(o5)C(=O)c5ccccc5C6=O)CC4)c3C2=O)C(=O)N1 (configuration not stated) | -46.4% (active) | -61.8% (active) | -95.4% (active) | -72.9% (active) | -70.6% (active) | – | 21% | 21.8% | -26.4% (active)
4 | Cc1[nH]c(-c2nc3ccccc3[nH]2)c(C)c1C(=O)N1CCOCC1 | 99.6% | 91.2% | 86.8% | 82.2% | 106% | – | 112% | 105% | 101%
5 | COc1ccc(-c2c(N)n[nH]c2-c2ccccc2O)cc1OC | 88.2% | 92.4% | 104% | 62.6% | 98.5% | 118% | 81.8% | 97% | 21.6%
6 | CCCCCOC(=O)c1cccc(NC(=O)CN(CC)CC)c1 | 70.7% | 100% | 106% | 89.2% | 82.9% | 113% | 78.6% | – | –
